In the OligoGym collection:

Target: SLC2A8
Test: pooled miR-30 sensor sort-seq; sequence = guide strand
Details: shRNA
Note: reference of the scale not given here.

| Sequence | sensor-assay potency score (higher = more potent) |
| --- | --- |
| TTAGCTGCACACAGGAGCCGAG | -0.983 |
| TTTGTTCCAGAGTCTTTCCTTT | 0.354 |
| TGAGTCAGCAGGAAGCGCGGGG | -0.717 |
| TAGCTGCACACAGGAGCCGAGC | -1.45 |
| TGAACACCATGACCACACCTGA | -0.865 |
| TTGGTGAGGACGCAGATGCCTG | -1.08 |
| ATTTCGGAGATGTAGACCGGGG | -0.598 |
| TTTAGTTTCAGGGACACAGAAC | -0.989 |
| ATTAGCTGCACACAGGAGCCGA | -0.991 |
| TCTGCATAGAACATGACGGCGT | -0.336 |
| AAAAGGACACTGAAGATGCAGA | -0.924 |
| ATCTCTGACATGAGGAGCCAGG | -1.73 |

Target: SLC30A10
Test: as above
Details: shRNA

| Sequence | sensor-assay potency score (higher = more potent) |
| --- | --- |
| TTTTGTTAAGACTTTGTCCGTG | 0.41 |
| ATTTGAAACATTCTATAGCTGC | -0.495 |
| TTAGAAACAAGAACTTCTTTGA | 0.415 |
| TTAGCTAGAAGTTCTAATCAGT | 0.384 |
| TAAGCTATGATCTCACCTGAGC | -0.73 |
| TCTTTGAACACTGTATCCGCAG | -0.212 |
| TAACACTGCCAGTTACACGGGT | -0.383 |
| TTTTGGGACCATCTGTAGCAGA | -0.988 |
| TCTGAGAATATTTTCTACCTTA | -0.0606 |
| TTTGTTAAGACTTTGTCCGTGG | 0.766 |
| TTAAGCATTTGAAACATTCTAT | 0.231 |
| TTAAGCTATGATCTCACCTGAG | -0.235 |

Target: SLC30A1
Test: as above
Details: shRNA

| Sequence | sensor-assay potency score (higher = more potent) |
| --- | --- |
| TTTACTACTACAATCACTGAAC | -0.0512 |
| TTTTCAGCTTTAGTCCTCCTGG | -0.574 |
| TACACTAGCAAATTCAGGCTGA | 0.702 |
| TTAATCTCTATCACAACAGCAG | 0.193 |
| TAGTGTCCCACAACATTGCTTC | 0.199 |
| TTCTTCTCTAGATTGTTACTAA | -0.537 |
| TAATCTCTATCACAACAGCAGG | -1.43 |
| TTTGTTTAGGAACAGTTTGTAG | -1.09 |
| TTAAGTAATGGATAGGTTGTGT | -0.332 |
| TTCACTTGTACTTCCACTGTAT | 0.732 |
| TAGATTGTTACTAAGTTCTAAA | -0.976 |
| TTGATTTAGAGCCTACACTAGC | -0.669 |

Target: SLC34A1
Test: as above
Details: shRNA

| Sequence | sensor-assay potency score (higher = more potent) |
| --- | --- |
| TCTGTGATGATCTTGAGCAGGT | 0.374 |
| TGGACCACGAAGGTCATGCTGG | -0.818 |
| TCTCAATGCTGATCACACCAAG | -0.785 |
| TTCAGGGAGTGCATCCAGCGAG | -0.619 |
